eIF4H FP inh = human eIF4H binding inhibitors, primary screen, translation initiation inhibitor project, biochemical, uHTS, fluorescence polarization; inhibition, % at 35 µM; eIF4H fluorescence polarization binding assay; 0.94% of 290,000 active; Eukaryotic translation initiation factor 4H (Homo sapiens), Q15056; AID 2012, 2009;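 also: calls also rest on retests at 20 µM and on dose response follow-up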
PABP polyA inh = PABP poly(A) RNA binding inhibitors, primary screen, biochemical, fluorescence polarization, uHTS | calls only at 35 µM | 1% of 290,000 active;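 also: calls also rest on retests at 20 µM and on dose response follow-up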
AI-2 QS mod = Vibrio harveyi AI-2 quorum sensing modulators, primary screen, JMH597 strain, luminescence/OD600 ratio; Vibrio harveyi JMH597 AI-2 luminescence/OD600 ratio, 9 h; hits give low values; strain lacks LuxN and CqsS sensors; 0 = neutral-control median; activity change, % at 7.5 µM; 0.4% of 300,000 active; AID 2094, 2009; in the data active = activity change below about -75%, passing the limit was not always enough; inconclusive = no clear call, values can overlap the other calls;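 also: luminescence divided by OD600 gain over 9 h not by final OD600 alone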
PABP1 MLLE inh = inhibitors of PABP1 MLLE–PAM2 peptide binding, primary screen, biochemical, fluorescence polarization, FITC-PAM2, GST-MLLE | Polyadenylate-binding protein 1 (Homo sapiens), P11940 | inhibition, % at 20 µM | 0.36% of 360,000 active | AID 588489, 2011; in the data active = inhibition above about 35%, passing the limit was not always enough;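 also: plate controls were DMSO wells with GST-MLLE for no effect and wells lacking GST-MLLE protein for full effect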
ABCB6 inh 2 = ABCB6 transporter inhibitors, primary screen, K562-ABCB6 cells, flow cytometry, MLPCN library; K562-ABCB6 porphyrin accumulation, 1 h; hits give low values; ATP-binding cassette sub-family B member 6 (Homo sapiens), Q9NP58; AID 602162, 2011; fluorescence ratio to DMSO, % at 10 µM; 0.19% of 360,000 active;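 active = fluorescence ratio to DMSO below 75%, the collection mean minus 3 SD; inconclusive = too few cells collected in the well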;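 also: signal is porphyrin accumulated inside mitochondria; 100% equals median channel fluorescence of DMSO control wells; lower ratio means ABCB6 inhibition with less porphyrin fluorescence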
PHOSPHO1 inh = PubChem AID 1565; 1.1% of 290,000 active; Phosphoethanolamine/phosphocholine phosphatase (Homo sapiens), Q8TCT1; inhibition, % at 13.3 µM; recombinant PHOSPHO1, absorbance phosphatase assay; in the data active = inhibition above about 60%
Target sequence (Q8TCT1 whole entry, looked up): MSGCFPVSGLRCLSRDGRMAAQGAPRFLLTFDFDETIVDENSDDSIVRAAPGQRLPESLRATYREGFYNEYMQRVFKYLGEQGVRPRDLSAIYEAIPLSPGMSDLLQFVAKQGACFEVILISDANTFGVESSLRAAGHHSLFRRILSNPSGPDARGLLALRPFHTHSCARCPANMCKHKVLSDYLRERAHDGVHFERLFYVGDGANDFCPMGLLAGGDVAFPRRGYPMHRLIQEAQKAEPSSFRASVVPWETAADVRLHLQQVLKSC
JMH597 growth = Vibrio harveyi growth inhibition, confirmation, counter-screen for AI-2 quorum sensing project, JMH597 strain, OD600 absorbance; growth inhibition, % at 7.5 µM; AID 2726, 2010; 1% of 750 active; shares compounds with AI-2 QS mod; 9 h; lacks LuxN and CqsS sensors;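 active = every replicate shows growth inhibition above 50%; inconclusive = at least half, but not all, replicates pass that cutoff; inactive = fewer than half of replicates pass it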
BB721 const-QS lum = luminescence inhibition in constitutive-on V. harveyi, confirmation, counter-screen for LuxS inhibitor project, strain BB721, luminescence readout. shares compounds with AI-2 QS mod. Vibrio harveyi BB721 luminescence, 9 h. inhibition, % at 7.5 µM. 95% of 750 active. AID 2727, 2010;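 active = inhibition above about 80% in every replicate, not just on average, limit read from the data; inconclusive = at least half of replicates past the limit, but not all; inactive = fewer than half of replicates past the limit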
BB721 growth = growth inhibition of V. harveyi BB721, confirmation, cytotoxicity control for AI-2 quorum sensing inhibitors, strain BB721, absorbance OD600 | shares compounds with AI-2 QS mod | Vibrio harveyi BB721 growth, 9 h | growth inhibition, % at 7.5 µM | 3% of 750 active;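 active = every replicate shows growth inhibition above 50%; inconclusive = at least half but not all replicates above 50% inhibition; inactive = under half of replicates above 50% inhibition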
AI-2 QS JMH597 = Vibrio harveyi AI-2 signaling luminescence modulation – JMH597 strain, confirmation; Vibrio harveyi JMH597 AI-2 quorum sensing luminescence, 9 h; luxN and CqsS knockout, AI-2 only; inhibition, % at 7.5 µM; AID 2736, 2010; shares compounds with AI-2 QS mod; 97% of 750 active;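 active = every replicate shows more than 75% inhibition of signal versus neutral control wells; inconclusive = half to three quarters of replicates exceed 75% inhibition; inactive = fewer than half of replicates exceed 75% inhibition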
An asterisk follows results filed as active; i = inactive; u = inconclusive; x = no result shown; + = active, no number. An excerpt weighted towards active compounds, which were near 2.6% of everything screened. Unless noted, no rule for the calls is given here.

SMILES	eIF4H FP inh	PABP polyA inh	AI-2 QS mod	PABP1 MLLE inh	ABCB6 inh 2	PHOSPHO1 inh	JMH597 growth	BB721 const-QS lum	BB721 growth	AI-2 QS JMH597
Cc1ccc(C)c(OCc2n[nH]c(=S)o2)c1	4	i	-31	-114	97	-12	x	x	x	x
O=C1C(c2ccccc2)=NCCN1C(c1ccc(F)cc1)c1nc2ccccc2[nH]1 (centres undefined)	x	x	x	-6	98	x	x	x	x	x
O=C(CSc1nnc(-c2ccc(S(=O)(=O)N3CCCC3)cc2)o1)NCc1ccco1	33	i	-83*	-77	105	26	23	84*	19	90*
O=C(Cn1c(=O)sc2ccccc21)Nc1ccc(S(=O)(=O)N2CCCC2)cc1	-5	i	-97*	-6	96	-8	15	99*	2	99*
O=C(OCC(=O)N1CCN(C(=O)c2ccco2)CC1)c1cc(-c2ccc(F)cc2)nc2ccccc12	-2	i	31	5	99	-5	x	x	x	x
O=[N+]([O-])c1ccc(NC2CCCC2)cc1	-5	i	-83*	3	101	-5	28	93*	20	94*
COc1ccc(NC(=O)Cc2nnc(SCC(=O)Nc3ccccc3)n2C)cc1	5	i	u	-11	100	18	0	2	0	1
C[C@H]1COc2cccc(N(C)CCO)c2S(=O)(=O)N1	x	x	x	x	97	x	x	x	x	x
CCc1nnc(NC(=O)CSc2ccc(-c3ccco3)nn2)s1	95*	+	-83*	-3	103	72*	15	94*	14	96*
O=C(O)CCSC1CC(=O)N(c2ccccc2)C1=O (centres undefined)	4	i	11	3	102	31	x	x	x	x
O=C(/C=C/c1ccc(F)cc1)NCc1cccs1	-5	i	-90*	-1	92	18	4	95*	12	96*
COC(=O)C1=C(C)N(c2ccc(OC)c(OC)c2)C(=O)/C1=C\c1cccs1	0	i	34	-16	101	23	x	x	x	x
CCCC(=O)Nc1ccc(C(=O)N/N=C/c2ccc([N+](=O)[O-])o2)cc1	75	i	u	-1	96	-3	x	x	x	x
N/C(=N\OC(=O)CCCOc1ccccc1)c1ccccc1	0	i	-83*	2	90	6	3	92*	5	93*
COc1ccc(CNC(=O)Oc2ccccc2)cc1Cl	-5	i	-80*	8	90	-4	14	97*	36	97*
COc1cccc(/C=N/n2c(-c3cc(C)[nH]n3)n[nH]c2=S)c1	-1	i	15	-26	94	-61	x	x	x	x
Cc1nc(-c2cccnc2)sc1C(=O)Nc1cccc(C(F)(F)F)c1	-3	i	-86*	7	93	33	-15	85*	10	89*
O=[N+]([O-])c1ccc(N/N=C/c2cccc(O)c2O)cc1	-5	i	-82*	-92	105	29	33	93*	16	96*
O=C(CCc1ccccc1)Nc1ccc(S(=O)(=O)N2CCOCC2)cc1	4	i	23	2	100	32	x	x	x	x

High-throughput results from PubChem BioAssay.
